# Results from the supplement of paper PMC8728848.
# Only a selection was taken, and the strongest signals are over-represented in it overall.
# What was measured:
# Experiment in all cases: glycan array binding signal (z-score within array); higher = stronger binding
# Details in all cases: glycan notation: IUPAC condensed, linker removed
# [1] = biological target: GlcNAc(b1-2)[GlcNAc(b1-6)]Man(a1-6)[GlcNAc(b1-2)Man(a1-3)]Man(b1-4)GlcNAc(b1-4)[Fuc(a1-6)]GlcNAc
# In short: (§1)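 From the Consortium for Functional Glycomics database, 3228 arrays were curated, keeping only those whose protein sequence was available. Binding is given as a within-array Z-score averaged across arrays sharing a protein sequence and across linkers. Negative Z-scores can be read as non-binding.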
# [2] = biological target: GlcNAc(b1-2)[GlcNAc(b1-6)]Man(a1-6)[GlcNAc(b1-4)][GlcNAc(b1-2)Man(a1-3)]Man(b1-4)GlcNAc(b1-4)GlcNAc
# In short: as §1
# [3] = biological target: GlcNAc(b1-4)[GlcNAc(b1-6)]GalNAc
# In short: as §1
# [4] = biological target: GlcNAc(b1-6)GalNAc
# In short: as §1
# [5] = biological target: GlcNAc6S(b1-3)Gal(b1-4)GlcNAc
# In short: as §1
# [6] = biological target: Man(a1-2)Man(a1-2)Man(a1-6)[Man(a1-3)]Man
# In short: as §1
# [7] = biological target: Man(a1-2)Man(a1-6)[Man(a1-3)]Man(a1-6)[Man(a1-2)Man(a1-2)Man(a1-3)]Man
# In short: as §1
# [8] = biological target: Man(a1-3)[Man(a1-6)]Man(a1-6)[Man(a1-3)]Man(b1-4)GlcNAc(b1-4)GlcNAc
# In short: as §1
# [9] = biological target: Neu5Ac(a2-3)Gal(b1-3)GlcNAc(b1-6)GalNAc
# In short: as §1
# [10] = biological target: Neu5Ac(a2-3)Gal(b1-3)[GlcNAc(b1-6)]GalNAc
# In short: as §1
# [11] = biological target: Neu5Ac(a2-3)Gal(b1-4)GlcNAc(b1-3)Gal(b1-4)[Fuc(a1-3)]GlcNAc
# In short: as §1
# [12] = biological target: Neu5Ac(a2-3)Gal(b1-4)[Fuc(a1-3)]GlcNAc(b1-3)Gal
# In short: as §1
# [13] = biological target: Neu5Ac(a2-3)Gal6S(b1-4)[Fuc(a1-3)]GlcNAc
# In short: as §1
# [14] = biological target: Neu5Ac(a2-6)Gal(b1-4)GlcNAc(b1-2)Man(a1-3)Man(b1-4)GlcNAc(b1-4)GlcNAc
# In short: as §1
# [15] = biological target: Neu5Ac(a2-6)Gal(b1-4)GlcNAc(b1-6)GalNAc
# In short: as §1
# [16] = biological target: Neu5Ac(a2-8)Neu5Ac(a2-8)Neu5Ac
# In short: as §1
# [17] = biological target: Neu5Gc(a2-6)GalNAc
# In short: as §1
binder,measurement,setting,value
"AT1G73650(15) (Arabidopsis thaliana), F4HRY1 (protein) MGTVLDSHFLALTAIVTVIYQFIFFVITALFKFDQVTDFAGSTNFVILAVLTLVLKASWHFRQIVLTLLVVVWGLRLGIFLLMETRILQWGEDRRFDEQRGNIVRLIIFWTLQAVWVWTVSLPLTLVNASDGGGSLKPADVIGWTMETWVFGFLIEAAADQQKLSFKNSPENRGKWCDVGVWKYSRHPNYFGEMETLLWWGIFVAASPVLEGAEYLVIFGPLFLTLLLLFVSGIPLLEASADKKHGNSGAYRSYKKTTSPLILFPRGVYGNLPGWFKTVFLFEFPFYSRNLPQEGRLQNSKEKEVKDD",glycan array binding signal (z-score),[1],0.047
same,glycan array binding signal (z-score),[2],-0.322
same,glycan array binding signal (z-score),[3],-0.41
same,glycan array binding signal (z-score),[4],-0.154
same,glycan array binding signal (z-score),[5],-0.641
same,glycan array binding signal (z-score),[6],-0.361
same,glycan array binding signal (z-score),[7],-0.508
same,glycan array binding signal (z-score),[8],-0.566
same,glycan array binding signal (z-score),[9],3.42
same,glycan array binding signal (z-score),[10],-0.402
same,glycan array binding signal (z-score),[11],1.23
same,glycan array binding signal (z-score),[12],-0.714
same,glycan array binding signal (z-score),[13],-0.428
same,glycan array binding signal (z-score),[14],-0.274
same,glycan array binding signal (z-score),[15],7.33
same,glycan array binding signal (z-score),[16],2.92
same,glycan array binding signal (z-score),[17],3.69
